Data reported in PubChem BioAssay (NCATS).
Where “and” joins values, the source holds several entries; their conditions need not be identical. Equal values may be shown once. Inconclusive results are not listed. Entries that show only a call come without a potency. A number with no mark means an inactive call. Calls of active or inactive are those of the source. The call rests on the fitted dose curve; in most records, active means well fitted curve in the direction sought with a large enough effect; inconclusive means small, poorly fitted or top-dose-only effect, or another doubt; inactive means no such curve, though single readings can be large; an effect the other way counts as inactive or inconclusive.

Legend:
[1] = test system: Zika virus NS2B-NS3 protease (unlinked complex); assay: Primary screen GU Rhodamine qHTS for Zika virus inhibitors: Unlinked NS2B-NS3 protease assay (AID 1347159); further: nearly all actives have a fitted effect of over 60% in size; further: potency means the concentration at half of the fitted maximal effect
Method in brief: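 Noncovalent NS2B hydrophilic domain–NS3 protease domain complex (25 nM) preincubated 15 min at room temperature with compounds (up to 114 microM) in 10 mM Tris-HCl pH 8.0, 0.01% Tween 20; 1.5 microM Rhodamine110 substrate added, fluorescence change over 15 min fitted to Hill equation.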

[2] = test system: Zika virus NS2B-NS3 protease (linked construct); assay: Primary screen NINDS Rhodamine qHTS for Zika virus inhibitors (AID 1347160); further: nearly all actives have a fitted effect of over 55% in size; further: potency means the concentration at half of the fitted maximal effect
Method in brief: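 Purified linked NS2B-NS3 protease (NS2B hydrophilic domain joined to NS3 protease by flexible linker), 25 nM in 10 mM Tris-HCl pH 8.0, 0.01% Tween 20. Compounds titrated, 15 min preincubation at room temperature; 1.5 microM Rhodamine110 substrate, FITC fluorescence change over 15 min.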

[3] = Confirmatory screen NINDS Rhodamine qHTS for Zika virus inhibitors (AID 1347161); details: purified enzyme assay, Rhodamine110 substrate fluorescence, 15 min; further: potency means the concentration at half of the fitted maximal effect; nearly all actives have a fitted effect of over 60% in size
Method in brief: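 Each compound, titrated, sat 15 min with 25 nM linked protease before 1.5 microM Rhodamine110 substrate went in. Fluorescence gain over the next 15 min, in pH 8.0 Tris with Tween 20, gave Hill-fitted curves.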

[4] = test system: Zika virus NS2B-NS3 protease (linked); assay: 384 well plate NINDS AMC confirmatory qHTS for Zika virus inhibitors (AID 1347163); further: potency means the concentration at half of the fitted maximal effect; nearly all actives have a fitted effect of over 50% in size
Method in brief: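 Linked NS2B-NS3 protease (final 5 nM, 30 nM or 60 nM) was preincubated with compounds (final up to 1 mM) for ~15 minutes. Ac-VKTGKR-AMC substrate (final 30 microM) then reacted for 25 minutes at room temperature in the dark. Fluorescence (ex 355/em 460 nm) was normalized to no-enzyme and no-inhibitor controls.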

[5] = test system: Zika virus NS2B-NS3 protease (linked construct); assay: 384 well plate NINDS Rhodamine confirmatory qHTS for Zika virus inhibitors (AID 1347164);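 further: fluorescence from protease cleavage of Ac-LKRR-rhodamine 110 substrate; nearly all actives have a fitted effect of over 65% in size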; further: potency means the concentration at half of the fitted maximal effect; on activity change, negative = inhibition: top concentration of the series differs between compounds
Method in brief: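 Linked protease at a final 5 nM, 30 nM or 60 nM was preincubated ~15 min with compounds, then given 10 microM Ac-LKRR-Rhodamine 110. Fluorescence (ex 485/em 538 nm) after 25 min in the dark at room temperature.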

[6] = Vero cells viability qHTS for Zika virus inhibitors (AID 1347167)
Method in brief: (§1)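 Compounds were tested in concentration series on cells grown in DMEM containing 4% FBS. After 24 to 48 hours, cellular ATP was measured by luminescence with CellTiter Glo.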

[7] = HepG2 cells viability qHTS for Zika virus inhibitors (AID 1347168)
Method in brief: as §1

[8] = Tertiary RLuc qRT-PCR qHTS assay for Zika virus inhibitors (AID 1347169); further: potency means the concentration at half of the fitted maximal effect; nearly all actives have a fitted effect of over 55% in size
Method in brief: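 Vero cells (1,000 per well) plated overnight at 37 degrees C, treated with compound in DMSO, then infected with recombinant ZIKV-RLuc (Cambodian) at MOI 1-2 for 48-72 hrs. Live-cell Renilla luciferase substrate added; luminescence read after 1-1.5 hrs.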

Structure (SMILES): C=C1C(=O)O[C@H]2[C@H]1[C@@H](OC(=O)C(C)CO)C[C@@]1(C)[C@H](O)CCC(=O)[C@H]21 (stereo partly specified)
- Potency [1]: inactive
- Potency [2]: inactive

Structure (SMILES): N#CC1C(=O)Nc2scc(-c3ccc(-c4ccccc4O)cc3)c2C1=O (stereo unspecified)
- Potency [1]: 2.51 µM (active)
- Potency [2]: 3.16 µM (active)
- Potency [3]: 2.48 µM (active)
- Potency [4]: 6.31 µM (active)
- Potency [5]: 12.6 µM (active)
- outcome [6]: inactive
- outcome [7]: inactive

Structure (SMILES): CNc1nc(Nc2cnn([C@H]3CCN(C4COC4)C[C@@H]3F)c2Cl)ncc1C(F)(F)F
- Potency [1]: inactive
- Potency [2]: inactive

Structure (SMILES): CC1(C)CCC(C)(C)c2cc3c(cc21)Sc1ccccc1N=C3c1ccc(C(=O)O)cc1
- Potency [1]: 2.51 µM (active)
- Potency [2]: 2.24 µM (active)
- Potency [3]: 1.75 µM (active)
- Potency [4]: 8.91 µM (active)
- Potency [5]: 4.47 µM (active)
- outcome [6]: inactive
- outcome [7]: inactive

Structure (SMILES): CC1(C)NC2N(C1=O)c1ccccc1C2(O)CC(C(=O)O)n1cnc2ccccc2c1=O (stereo unspecified)
- Potency [1]: inactive
- Potency [2]: inactive

Structure (SMILES): CC1=CC(=O)OC(C)(CC(C)(O)C(=O)O)C1 (stereo unspecified)
- Potency [1]: inactive
- Potency [2]: inactive

Structure (SMILES): CN1CCC(c2c[nH]c3ccc(NC(=O)c4ccc(F)cc4)cc23)CC1
- Potency [1]: inactive
- Potency [2]: inactive

Structure (SMILES): Cc1onc(-c2ccccc2)c1C(=O)N[C@@H]1C(=O)N2[C@@H]1SC(C)(C)[C@@H]2C(=O)O
- Potency [1]: inactive
- Potency [2]: inactive

Structure (SMILES): COc1cccc(-n2nc(C(=O)O)cc2-c2ccc(C3CCCCC3)c(Cl)c2)c1
- Potency [1]: 1.78 µM (active)
- Potency [2]: 2.51 µM (active)
- Potency [3]: 1.97 µM (active)
- Potency [5]: 5.01 µM (active)
- outcome [6]: inactive
- outcome [7]: inactive
- Potency [8]: 18.6 µM (active)

Structure (SMILES): CCOc1ccc(-c2ccc(Cn3c(CC(C)(C)C(=O)O)c(SC(C)(C)C)c4cc(OCc5ccc(C)cn5)ccc43)cc2)cn1
- Potency [1]: 2.51 µM (active) and 2.82 µM (active)
- Potency [2]: 3.16 µM (active)
- Potency [3]: 2.21 µM (active)
- Potency [5]: inactive
- outcome [6]: inactive
- outcome [7]: inactive
- Potency [8]: 5.23 µM (active)

Structure (SMILES): CC(=O)O[C@@H]1[C@H](O[C@@H]2O[C@H](CO)[C@@H](O)[C@H](O)[C@H]2O)[C@@H](O[C@@H]2O[C@@H](C)[C@H](O)[C@@H](O[C@@H]3O[C@H](CO)[C@@H](O)[C@H](O)[C@H]3O)[C@H]2O)[C@H](OC(=O)C23CCC4(C)C(=CCC5C6(C)CC(O)C(O[C@@H]7O[C@H](C(=O)O)[C@@H](O)[C@H](O)[C@H]7O)C(C)(C(=O)O)C6CCC54C)C2CC(C)(C)CC3O)O[C@@H]1C (stereo partly specified)
- activity change, negative = inhibition [1]: 7.44% [at 19.1 µM]
- activity change, negative = inhibition [2]: 3.1% [at 10.7 µM]

Structure (SMILES): O=C(O)c1ccc(CCCc2ccc(OCCc3ccc(F)cc3)cc2)o1
- Potency [1]: 4.47 µM (active)
- Potency [2]: 3.98 µM (active)
- Potency [3]: 2.78 µM (active)
- Potency [4]: 5.01 µM (active)
- Potency [5]: inactive
- outcome [6]: inactive
- outcome [7]: inactive

Structure (SMILES): C=CC(C)(CC/C=C(\C)CC/C=C(\C)CC(O)/C=C(\C)C(=O)O)O[C@@H]1O[C@H](CO)[C@@H](O)[C@H](O)[C@H]1O[C@@H]1O[C@H](CO)[C@@H](O)[C@H](O)[C@H]1O (stereo partly specified)
- Potency [1]: inactive
- Potency [2]: inactive
